Data on eight molecules can be found in ChEMBL document CHEMBL1961873, “Compounds: GSK PKIS; Assays: Nanosyn kinase panel” (2012).

The target in test [1] is Sphingosine kinase 1 (Homo sapiens) (UniProt Q9NYA1). Conditions: at 1 µM.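 Note: mean SPHK1 inhibition value reported from the GSK PKIS kinase panel screen.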
Test [2] deals with T1, Sphingosine kinase 2 (Homo sapiens) (UniProt Q9NRA0).
T1 sequence (whole entry): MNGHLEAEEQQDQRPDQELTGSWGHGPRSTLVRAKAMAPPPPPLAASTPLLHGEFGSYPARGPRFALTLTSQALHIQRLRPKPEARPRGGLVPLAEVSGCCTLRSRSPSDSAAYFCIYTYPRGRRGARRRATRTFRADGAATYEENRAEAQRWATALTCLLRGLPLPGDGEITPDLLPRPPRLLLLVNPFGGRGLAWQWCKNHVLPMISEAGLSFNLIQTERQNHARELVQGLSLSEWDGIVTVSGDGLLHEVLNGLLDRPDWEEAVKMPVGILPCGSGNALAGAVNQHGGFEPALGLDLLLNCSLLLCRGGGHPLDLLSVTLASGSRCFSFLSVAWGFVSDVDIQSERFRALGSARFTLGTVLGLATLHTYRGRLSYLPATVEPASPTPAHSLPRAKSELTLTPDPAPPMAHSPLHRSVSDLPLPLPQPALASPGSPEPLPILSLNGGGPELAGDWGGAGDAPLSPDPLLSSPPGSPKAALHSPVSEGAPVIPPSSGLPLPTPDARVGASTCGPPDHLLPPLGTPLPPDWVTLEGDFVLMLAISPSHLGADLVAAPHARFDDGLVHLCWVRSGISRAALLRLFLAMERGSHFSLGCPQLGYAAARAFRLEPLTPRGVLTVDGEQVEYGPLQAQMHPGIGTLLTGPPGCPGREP
The conditions noted are these: at 0.1 µM.

Test [3] has as its target T1, Sphingosine kinase 2 (Homo sapiens). Conditions: at 1 µM.
Test [4] has as its target Casein kinase II subunit alpha (Homo sapiens) (UniProt P68400). Conditions: at 0.1 µM.
Test [5] shares this target. The conditions noted are these: at 1 µM.
Test [6] concerns the target T2, Inhibitor of nuclear factor kappa-B kinase subunit alpha (Homo sapiens) (UniProt O15111).
T2 sequence (whole entry): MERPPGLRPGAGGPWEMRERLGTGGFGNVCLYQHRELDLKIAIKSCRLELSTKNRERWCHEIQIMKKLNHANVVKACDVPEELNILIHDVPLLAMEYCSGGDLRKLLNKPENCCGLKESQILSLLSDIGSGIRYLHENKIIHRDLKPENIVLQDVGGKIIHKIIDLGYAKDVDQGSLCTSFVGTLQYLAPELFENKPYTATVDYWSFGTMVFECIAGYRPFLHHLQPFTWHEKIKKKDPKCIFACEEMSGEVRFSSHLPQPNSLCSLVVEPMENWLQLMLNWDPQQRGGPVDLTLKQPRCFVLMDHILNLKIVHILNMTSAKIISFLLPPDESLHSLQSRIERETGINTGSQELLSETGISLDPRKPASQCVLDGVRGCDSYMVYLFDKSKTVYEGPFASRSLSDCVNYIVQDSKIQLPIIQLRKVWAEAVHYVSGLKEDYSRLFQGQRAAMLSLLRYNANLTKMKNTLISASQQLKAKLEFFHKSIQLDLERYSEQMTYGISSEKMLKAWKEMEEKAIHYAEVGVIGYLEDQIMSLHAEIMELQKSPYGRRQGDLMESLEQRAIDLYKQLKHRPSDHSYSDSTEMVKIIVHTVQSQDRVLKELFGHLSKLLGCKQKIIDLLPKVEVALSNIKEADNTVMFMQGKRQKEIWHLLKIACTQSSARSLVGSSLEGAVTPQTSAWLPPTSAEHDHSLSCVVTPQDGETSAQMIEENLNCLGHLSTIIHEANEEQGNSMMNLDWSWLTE
The conditions noted are these: at 0.1 µM.

In test [7] the target is T2, Inhibitor of nuclear factor kappa-B kinase subunit alpha (Homo sapiens). Conditions: at 1 µM.
In test [8] the target is T3, Inhibitor of nuclear factor kappa-B kinase subunit beta (Homo sapiens) (UniProt O14920).
T3 sequence (whole entry): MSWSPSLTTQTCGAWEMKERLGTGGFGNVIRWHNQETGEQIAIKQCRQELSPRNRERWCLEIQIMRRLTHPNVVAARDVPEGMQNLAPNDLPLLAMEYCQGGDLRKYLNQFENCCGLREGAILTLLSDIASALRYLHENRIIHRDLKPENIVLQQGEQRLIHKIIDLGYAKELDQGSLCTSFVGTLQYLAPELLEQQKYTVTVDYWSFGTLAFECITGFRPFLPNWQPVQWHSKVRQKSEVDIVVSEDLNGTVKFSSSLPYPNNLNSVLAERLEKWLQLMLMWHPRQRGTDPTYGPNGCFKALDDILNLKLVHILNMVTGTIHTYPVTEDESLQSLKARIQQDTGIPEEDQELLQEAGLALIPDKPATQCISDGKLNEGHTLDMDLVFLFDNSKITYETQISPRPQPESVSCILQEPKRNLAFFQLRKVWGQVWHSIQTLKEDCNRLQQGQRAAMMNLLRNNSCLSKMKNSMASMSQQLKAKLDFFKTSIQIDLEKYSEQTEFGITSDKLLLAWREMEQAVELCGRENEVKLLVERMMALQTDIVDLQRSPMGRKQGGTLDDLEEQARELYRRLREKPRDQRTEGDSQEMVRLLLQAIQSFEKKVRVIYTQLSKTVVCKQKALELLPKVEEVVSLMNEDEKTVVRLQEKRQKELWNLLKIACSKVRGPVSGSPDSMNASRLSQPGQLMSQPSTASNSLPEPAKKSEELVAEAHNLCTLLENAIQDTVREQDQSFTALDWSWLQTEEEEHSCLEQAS
The conditions noted are these: at 0.1 µM.

Test [9] addresses T3, Inhibitor of nuclear factor kappa-B kinase subunit beta (Homo sapiens). Conditions: at 1 µM.
Test [10] deals with T4, Inhibitor of nuclear factor kappa-B kinase subunit epsilon (Homo sapiens) (UniProt Q14164).
T4 sequence (whole entry): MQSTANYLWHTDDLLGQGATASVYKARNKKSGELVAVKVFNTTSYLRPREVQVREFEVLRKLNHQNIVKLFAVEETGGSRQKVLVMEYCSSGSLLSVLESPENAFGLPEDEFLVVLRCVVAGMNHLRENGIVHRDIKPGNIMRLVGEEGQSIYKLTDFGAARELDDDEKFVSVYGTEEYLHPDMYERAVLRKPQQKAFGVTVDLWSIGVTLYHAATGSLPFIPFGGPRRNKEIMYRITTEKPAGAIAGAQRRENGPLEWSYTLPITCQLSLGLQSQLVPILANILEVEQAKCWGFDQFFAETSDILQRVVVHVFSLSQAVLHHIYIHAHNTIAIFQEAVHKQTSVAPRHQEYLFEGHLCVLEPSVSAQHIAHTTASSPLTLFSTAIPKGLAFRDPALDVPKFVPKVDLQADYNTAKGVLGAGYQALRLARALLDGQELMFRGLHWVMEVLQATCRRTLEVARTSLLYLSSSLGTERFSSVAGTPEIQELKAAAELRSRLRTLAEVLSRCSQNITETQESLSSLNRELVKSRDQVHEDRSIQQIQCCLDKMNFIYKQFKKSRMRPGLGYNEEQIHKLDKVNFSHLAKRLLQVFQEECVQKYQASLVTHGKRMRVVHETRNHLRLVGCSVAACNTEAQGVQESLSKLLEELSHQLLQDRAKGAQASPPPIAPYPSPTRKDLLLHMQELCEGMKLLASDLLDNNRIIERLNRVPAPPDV
Conditions: at 0.1 µM.

Chain of Casein kinase II subunit alpha (Homo sapiens) (P68400 whole entry, looked up): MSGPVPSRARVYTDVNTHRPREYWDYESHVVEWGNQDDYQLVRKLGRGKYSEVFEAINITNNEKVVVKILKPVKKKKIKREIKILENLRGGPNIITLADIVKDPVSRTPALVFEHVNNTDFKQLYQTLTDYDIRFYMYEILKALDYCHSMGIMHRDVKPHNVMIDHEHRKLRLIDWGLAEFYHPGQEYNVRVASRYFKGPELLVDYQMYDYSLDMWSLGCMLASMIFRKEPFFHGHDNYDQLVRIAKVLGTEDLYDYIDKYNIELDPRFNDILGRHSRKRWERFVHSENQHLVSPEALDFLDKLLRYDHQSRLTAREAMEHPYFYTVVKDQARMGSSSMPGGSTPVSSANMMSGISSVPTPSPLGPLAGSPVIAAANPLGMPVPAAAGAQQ
Chain of Sphingosine kinase 1 (Homo sapiens) (Q9NYA1 whole entry): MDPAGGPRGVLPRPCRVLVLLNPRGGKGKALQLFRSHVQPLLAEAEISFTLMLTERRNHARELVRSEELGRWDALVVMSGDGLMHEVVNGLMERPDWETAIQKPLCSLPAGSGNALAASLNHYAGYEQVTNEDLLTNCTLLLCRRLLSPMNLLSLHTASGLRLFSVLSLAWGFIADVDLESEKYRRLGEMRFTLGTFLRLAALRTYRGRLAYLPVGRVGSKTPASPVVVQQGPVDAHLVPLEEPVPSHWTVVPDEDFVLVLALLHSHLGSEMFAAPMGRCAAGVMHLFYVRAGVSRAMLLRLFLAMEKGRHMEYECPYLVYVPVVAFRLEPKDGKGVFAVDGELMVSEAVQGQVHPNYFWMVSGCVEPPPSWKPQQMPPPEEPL

For `O=C(Nc1ccc(Oc2ccc3[nH]c(NC(=O)c4ccccc4)nc3c2)cc1)Nc1cc(C(F)(F)F)ccc1F`, the inhibition in [1] was 3.13%; in [2], 17.6%; in test [3], -0.1%; in [4], 2.74%; in [5], 4.99%; in test [6], -5.25%. For the same molecule, the inhibition in [7] was -0.85%; in test [8], 4.57%; in test [9], 2.88%; in [10] it was 3.68%.

In the case of `Clc1ccc(CNc2nccc(-c3cnn4ncccc34)n2)cc1`, the inhibition in test [1] is 0.04%; in test [2], -0.11%; in test [3], -0.22%; in test [4] it was 2.95%; in [5], 17.9%; in test [6], 1.91%. The inhibition in [7] is 7.65%; in test [8] it was 1%; in test [9], 0.32%; in test [10] it was 0.31%.

Consider `CCS(=O)(=O)c1ccc(OC)c(Nc2ncc(-c3ccccc3Cl)o2)c1`, for which the inhibition in test [1] was -2.06%; in [2], 0%; in [3], -1.74%; in [4] it was 3.8%; in [5], 23.3%; in test [6], 2.45%. For the same molecule, the inhibition in [7] is 3.42%; in test [8] it was 1.4%; in test [9] it was -0.23%; in test [10], 3.21%.

Turning to `O=C(NCC1CC1)c1ccc(-c2cccc(C(=O)NC3CC3)c2)cc1`, the inhibition was -3.07% in test [1]; 0.02% in [2]; 1.28% in test [3]; 0.31% in test [4]; -2.23% in test [5]; 4.96% in test [6]. For the same molecule, the inhibition was 0.42% in test [7], 1.17% in test [8], 0.13% in [9] and 3.8% in test [10].

Turning to `FC(F)(F)c1cccc(Nc2nccc(-c3cnn4nc(-c5ccccc5)ccc34)n2)c1`, the inhibition was -2.23% in test [1]; -1.01% in test [2]; -0.56% in test [3]; 7.97% in test [4]; 4.42% in test [5]; 1.94% in test [6]. Besides, the inhibition in test [7] turned out to be 7.04%; in [8], 3.55%; in test [9] it was 3.27%; in test [10], 3.76%.

Take `COc1ccc(-c2ccc3c(NC(=O)C4CC4)n[nH]c3n2)cc1`: the inhibition in test [1] is -0.43%; in [2], -0.3%; in test [3] it was 1.99%; in test [4] it was 3.46%; in [5] it was 8.9%; in [6], 9.58%. The inhibition in [7] amounted to 7.37%; in [8], 4.51%; in test [9], 4.44%; in [10], 6.37%.

As for `Fc1ccc(-c2ncn(C3CCNCC3)c2-c2ccnc(Oc3ccc(F)c(F)c3)n2)cc1`, the inhibition in test [1] was -0.78%; in test [2] it was 1.4%; in test [3] it was -2.94%; in test [4], 1.69%; in test [5], 3.12%; in test [6] it was -1.24%. The inhibition in test [7] is 3.68%; in test [8], 6.9%; in test [9], 5.72%; in [10] it was 6.6%.

As to `O=C1NC(=O)C(c2cccc(Cl)c2)=C1Nc1ccc(Cl)c(C(=O)O)c1`, the inhibition in [1] is 2.31%; in test [2], -0.06%; in [3], 0.61%; in test [4], 2.24%; in test [5], 7.88%; in test [6], 2.51%. The inhibition was -0.25% in test [7], 3.73% in test [8], 4.76% in test [9] and 6.56% in test [10].
